DAX1 inh-1 = DAX1 (NR0B1) inhibition, primary screen. inhibition, % at 6.8 µM. AID 652010. 370,000 compounds, 1.1% hits. HEK293T StAR-luciferase reporter, SF-1/DAX-1 repression relief;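 active = inhibition above the mean over all tested compounds plus 3 SD, cut at about 3.6% in these data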;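 note: 0% = DAX-1 cells with DMSO and 100% = cells lacking DAX-1 with DMSO; higher inhibition means more luminescence from relief of DAX-1 repression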
hgDAF12 agonist = hgDAF-12 agonism, primary luciferase screen | activation, % at 6.8 µM | HEK293 GAL4-hgDAF12 UAS-luciferase reporter, agonist luminescence; normalized to butyrate control | AID 687014 | 370,000 compounds, 1.8% hits;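 active = activation above a cutoff set at the mean of all screened compounds plus 3 SD, cut at about 10% in these data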;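 note: 0% = DMSO wells and 100% = sodium butyrate wells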
DAX1 inh-2 = inhibits human nuclear receptor DAX1; HEK293 Gal4-DAX1 luciferase reporter, luminescence; 340,000 compounds, 0.99% hits; P51843; inhibition, % at 6.75 µM;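 active = inhibition above the mean over all tested compounds plus 3 SD, cut at about 4.2% in these data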;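 note: 0% = DAX1-transfected cells with DMSO and 100% = empty-vector control cells with DMSO; inhibition shows as a rise in luminescence from relieved DAX1 repression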
PolyA inhibitor = blocks polyadenylation in yeast reporter cells; S. cerevisiae SKY197-pL101 polyadenylation reporter, beta-gal luminescence; efflux-impaired pdr1/pdr3 knockout yeast; score 100 = 6 SD above DMSO; 300,000 compounds, 0.02% hits; AID 1875; activity score, % at 12 µM;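 active = lowest replicate activity score at least 50, where 100 means six control SD above control mean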;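 note: yeast exposed to compound for 9 h at 30 °C; higher score means more reporter readthrough which indicates perturbed polyadenylation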
ssDAF12 agonist = activators of S. stercoralis DAF-12 nuclear receptor | HEK293 ssDAF-12/GRIP1 lit1-tk-luc reporter, luminescence; % of 3 µM dafachronic acid response | activation, % at 6.8 µM | 370,000 compounds, 1% hits | AID 652126;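 active = activation above the mean over all tested compounds plus 3 SD, cut at about 0.9% in these data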;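 note: 0% = DMSO-only wells and 100% = 3 µM delta7-dafachronic acid wells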
hcDAF-12 act = activates DAF-12 receptor from parasite H. contortus; 370,000 compounds, 1.4% hits; HEK293 hcDAF-12 lit1-tk-luc reporter, luminescence; 0% DMSO, 100% Δ7-dafachronic acid; activation, % at 6.8 µM;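 active = activation above the mean of all tested compounds plus 3 SD, cut at about 5.5% in these data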;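 note: 100% = response to 3 µM Δ7-dafachronic acid high control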
DAX1 conf = confirmation of human DAX1 (NR0B1) inhibitors. shares compounds with DAX1 inh-1. HEK293T StAR-promoter luciferase reporter, SF-1/DAX-1 repression. inhibition, % at 6.8 µM. 2,400 compounds, 87% hits. AID 652134;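 active = inhibition above the average of every tested compound plus 3 SD, cut at about 3.8% in these data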;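 note: 0% = DAX-1 cells with DMSO and 100% = no DAX-1 control cells with DMSO; active compounds raise luminescence by relieving repression of the StAR reporter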
SF1 mutant ctr = counter-screen for DAX1 inhibitors: nonselective inhibitors with SF-1 AF2 mutant; shares compounds with DAX1 inh-1; HEK293 StAR-luciferase, luminescence; inhibition, % at 6.8 µM; 2,400 compounds, 78% hits; AID 652136;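 active = inhibition above the mean of all tested compounds plus 3 SD, cut at about 3% in these data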;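 note: 0% = DAX-1 transfected cells with DMSO and 100% = cells without DAX-1 with DMSO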
LXRb hcDAF ctr = counter-screen for hcDAF-12 agonists: agonists of human LXR-beta | shares compounds with hcDAF-12 act | HEK293 Gal4-LXR tk-luc reporter, luminescence, 24 h; normalized: DMSO 0%, positive control 100% | activation, % at 6.8 µM | 3,400 tested, under 10 active | AID 743027;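 active = mean percent activation of the reporter above a cutoff set as the average over tested compounds plus their standard deviation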
Target sequence (P55055 whole entry, looked up, the tested form may be a part): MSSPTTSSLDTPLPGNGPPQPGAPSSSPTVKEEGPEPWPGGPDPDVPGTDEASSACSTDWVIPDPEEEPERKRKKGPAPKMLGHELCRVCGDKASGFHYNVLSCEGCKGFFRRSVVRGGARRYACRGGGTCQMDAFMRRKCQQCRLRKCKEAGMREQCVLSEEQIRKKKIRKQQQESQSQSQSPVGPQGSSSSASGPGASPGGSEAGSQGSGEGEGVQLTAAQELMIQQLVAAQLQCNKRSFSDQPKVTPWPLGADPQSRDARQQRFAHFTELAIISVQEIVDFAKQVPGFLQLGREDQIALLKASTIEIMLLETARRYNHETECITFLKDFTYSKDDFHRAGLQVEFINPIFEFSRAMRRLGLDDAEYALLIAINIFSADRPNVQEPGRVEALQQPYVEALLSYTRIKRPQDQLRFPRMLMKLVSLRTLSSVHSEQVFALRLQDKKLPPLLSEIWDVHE
hcDAF12 ag = hcDAF-12 agonism, confirmation assay; shares compounds with hcDAF-12 act; HEK293 hcDAF-12 lit1-tk-luc reporter, luminescence; % of Δ7-dafachronic acid response; activation, % at 6.8 µM; 3,400 compounds, 61% hits;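 active = mean activation across triplicate tests above the threshold derived from the earlier primary screen, cut at about 5.5% in these data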;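 note: 0% = DMSO only wells and 100% = 3 µM Δ7-dafachronic acid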
The depositor's hits bear a star; . = no result given. Only some compounds are listed: those with a hit (about 4.1% of all), similar ones and a draw of the others.

SMILES	DAX1 inh-1	hgDAF12 agonist	DAX1 inh-2	PolyA inhibitor	ssDAF12 agonist	hcDAF-12 act	DAX1 conf	SF1 mutant ctr	LXRb hcDAF ctr	hcDAF12 ag
Cc1cc(C(F)(F)F)c(C#N)c(SCC(=O)Nc2nc3ccccc3s2)n1	-1.1	-12.2	2.4	17.1	-2.0	-0.8	.	.	.	.
N/C(=N\OC(=O)c1ccccc1Cl)c1ccccc1	6.1*	18.3*	2.5	7.9	3.3*	16.6*	19.5*	11.2*	2.8	26.1*
CC(C)(C)c1ccc(/C=N/NC(=O)c2ccccn2)cc1	11.5*	13.0*	-1.5	-0.8	0.2	7.2*	13.8*	6.2*	1.9	9.5*
Cc1ccc2nc(-c3ccc(NC(=O)C4CCCO4)cc3)[nH]c2c1 (stereo not given)	7.3*	9.2	-1.4	24.2	0.5	7.7*	12.1*	6.2*	1.7	5.2
O=C(/C=C\Nc1cccc(F)c1)c1ccc2c(c1)OCO2	4.7*	11.8*	-2.7	-19.3	0.2	9.0*	6.8*	-0.5	1.1	7.2*
Cn1c(/C=N/Nc2nc3ccccc3[nH]2)nc2ccccc21	5.5*	15.1*	1.9	-7.1	1.9*	16.6*	-2.4	-3.6	1.9	8.0*
CC(C)(C)c1ccc(C(=O)Nc2cnccn2)cc1	5.3*	9.9	-1.0	-7.7	0.5	6.7*	14.1*	7.3*	1.5	5.2
O=C(CSc1nnc(NC(=O)C2CC2)s1)Nc1ccc(F)cc1	-0.4	0.2	-0.8	8.2	-1.1	1.1	.	.	.	.
N/C(=N\OC(=O)c1cccc(F)c1)c1ccccn1	10.6*	8.6	-1.1	2.5	0.4	8.2*	11.5*	5.2*	1.0	4.9
CC(=O)Nc1ccc(C(=O)NNC(=O)c2cccs2)cc1	-0.1	-0.8	0.1	12.5	-1.4	-0.3	.	.	.	.
O=C1Nc2ccccc2SC1=Cc1ccccc1	0.8	2.0	1.8	.	-0.5	5.2	.	.	.	.
COc1ccc(S[C@]2(C(=O)N3CCCC3)CC(=O)N(c3ccsc3)[C@@H]2c2ccc(OC)cc2)cc1	-2.2	-0.6	.	.	-1.5	-1.8	.	.	.	.
COc1ccc(-c2coc3c(C(=O)NCc4cccs4)cccc23)c(C)c1	-2.0	-3.5	.	.	-1.8	-3.4	.	.	.	.
COc1ccc(C(=O)Nc2cnccn2)cc1[N+](=O)[O-]	-4.6	3.4	1.7	2.4	-0.9	-0.9	.	.	.	.
Cc1cccc(C(=O)N[C@H]2CC[C@@]34CCCN3C(=O)CCC[C@H]4[C@H]2C)c1	.	-0.3	.	.	-1.3	-1.6	.	.	.	.
COc1ccc(Cl)c2c1[nH]c1nc(SCc3ccccn3)nnc12	10.8*	14.7*	2.1	18.0	1.6*	8.6*	10.4*	2.8	1.0	6.1*
Cc1ccc(C(=O)N=c2sccn2C)cc1C	10.2*	12.5*	1.0	1.4	1.6*	13.6*	11.4*	7.2*	1.4	11.5*
COc1ccc(-c2ccc3c(n2)CCCN3S(=O)(=O)c2cccs2)cc1	1.1	3.4	.	.	0.0	4.0	.	.	.	.
COCC1CCN(C(=O)c2cc(COc3ccc(OC)c4ccccc34)on2)C1 (stereo not given)	5.6*	10.7*	2.1	22.1	0.8	8.1*	5.4*	5.1*	0.7	7.7*
N/C(=N\OC(=O)c1ccc(Br)o1)c1ccccn1	9.4*	10.3	1.1	-1.0	0.7	8.3*	14.6*	6.2*	0.8	2.6

Assay outcomes: PubChem BioAssay, several laboratories
